Screening results as filed in PubChem BioAssay.
TIM10 inh – growth inhibitors of TIM10 yeast strain; actives 1.4% (n = 330,000); S. cerevisiae TIM10 strain growth, BacTiter-Glo luminescence, 24 h; AID 463195; inhibition, % at 10 µM;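 active = inhibition of 40% or more at the single tested concentration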;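 also: wild-type TIM10 isogenic control strain grown at permissive 25 °C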
NLRP3 yeast inh – blocks the NALP3 inflammasome reconstituted in yeast | Yeast reconstituted NLRP3/ASC/caspase-1, beta-gal luminescence, 24 h | AID 2825 | actives 0.39% (n = 330,000) | inhibition, % at 10 µM;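 active = inhibition of 50% or more; inactive = inhibition below 50%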;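 also: plate controls were induced DMSO wells for no effect and uninduced yeast grown without galactose for full effect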
tim23-1 inh – tim23-1 yeast growth inhibition; S. cerevisiae tim23-1 growth, BacTiter-Glo luminescence, 24 h; inhibition, % at 20 µM; actives 1.3% (n = 330,000); AID 463212;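 active = growth inhibition of the mutant yeast at or above 50%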;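 also: temperature-sensitive mutant grown at 25 °C; plate controls were DMSO-treated mutant yeast for no effect and medium wells lacking yeast for full effect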
V-ATPase pH – yeast V-ATPase proton transport regulation by pHLuorin; S. cerevisiae, pHLuorin cytosolic pH fluorescence; actives 0.37% (n = 350,000); response, % at 10 µM; in the data active = response mostly above about 7.3%, no sharp cut-off; inactive = mostly below about 5.4%; also: actives read high
tim10-1 inh – growth inhibitors of tim10-1 mutant yeast; S. cerevisiae tim10-1 ts strain growth, BacTiter-Glo, 24 h; inhibition, % at 20 µM; actives 2.2% (n = 330,000);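 active = inhibition of at least 40%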;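 also: mutant grown at 25 °C; 0% = DMSO wells with yeast and 100% = wells holding no yeast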
NALP1 yeast inh – blocks the NALP1 inflammasome reconstituted in yeast; S. cerevisiae NALP1/ASC/caspase-1 growth, X-gal OD620, 72 h; inhibition, % at 10 µM; actives 0.61% (n = 280,000); in the data active = inhibition mostly above about 24%, no sharp cut-off; inactive = mostly below about 32%
NALP3 yeast conf – NALP3 inhibition confirmation in yeast; shares compounds with NLRP3 yeast inh; yeast expressing human NALP3, luminescence; inhibition, % at 10 µM; actives 81% (n = 1,300); in the data active = inhibition above about 48%
Casp1-ASC yeast – counter-screen for NALP3 inhibitors: yeast caspase-1-ASC. shares compounds with NLRP3 yeast inh. yeast expressing Caspase-1-ASC, luminescence counter screen. inhibition, % at 10 µM. actives 66% (n = 1,000)
NALP3 retest – confirmation retest of NALP3 inhibitors in yeast | AID 488794 | actives 53% (n = 1,000) | inhibition, % at 10 µM | shares compounds with NLRP3 yeast inh | yeast expressing human NALP3, luminescence read-out
tim10-1 confirm – tim10-1 yeast growth inhibition, confirmed; shares compounds with tim10-1 inh; S. cerevisiae tim10-1 ts strain growth, BacTiter-Glo, 24 h; inhibition, % at 20 µM; actives 56% (n = 7,400); AID 463213;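 active = inhibition of yeast growth at or above a set limit in either of two repeat tests at 20 µM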;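 also: tim10-1 mutant grown at permissive 25 °C to find synthetic lethal compounds; 0% = DMSO yeast wells and 100% = medium wells without yeast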
TIM10 conf – TIM10 yeast growth inhibition, confirmed; inhibition, % at 10 µM; S. cerevisiae tim10 strain growth, BacTiter-Glo luminescence, 24 h; actives 63% (n = 4,600); shares compounds with TIM10 inh;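 active = inhibition of yeast growth at or above a set limit in either of two replicates at 10 µM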;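 also: this counterscreen used the strain with wild-type TIM10; 0% = yeast with DMSO and 100% = medium wells lacking yeast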
tim23-1 conf – tim23-1 yeast growth inhibition, confirmed | AID 463218 | S. cerevisiae tim23-1 growth, BacTiter-Glo luminescence, 24 h | shares compounds with tim23-1 inh | actives 83% (n = 4,400) | inhibition, % at 20 µM;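 active = inhibition above about 39% in either of two replicate wells at 20 µM, limit read from the data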;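 also: temperature-sensitive tim23-1 mutant grown at 25 °C; 0% = DMSO wells with yeast and 100% = medium wells without yeast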
Numbers without * were called inactive. A selection: hits, their analogues and other compounds. The true share with any hit is near 4.2%. Rule as the data show it, unless noted: active = inhibition above about 50%; inactive = the rest.

Screening CN(CC(=O)Nc1ccccc1C(F)(F)F)C(=O)c1cc([N+](=O)[O-])ccc1N1CCOCC1 returned TIM10 inh 14.8, NLRP3 yeast inh 21.5, tim23-1 inh 1.4, V-ATPase pH -0.5, tim10-1 inh 5.8 and NALP1 yeast inh -4.5.
Nn1c(SCc2ccc(Br)cc2)nnc1-c1ccccn1 was read as TIM10 inh 45.7*, NLRP3 yeast inh 64.6*, tim23-1 inh 40.7, V-ATPase pH 0.8, tim10-1 inh 16.2, NALP1 yeast inh 1.0, NALP3 yeast conf 67.2*, Casp1-ASC yeast 53.9*, NALP3 retest 56.1* and TIM10 conf 59.8*.
Cc1csc2nc(O)c(C(=O)NCCC3=CCCCC3)c(=O)n12 was read as TIM10 inh 34.5, NLRP3 yeast inh 55.9*, tim23-1 inh 65.6*, V-ATPase pH -1.3, tim10-1 inh 33.9, NALP3 yeast conf 74.6*, Casp1-ASC yeast 28.9, NALP3 retest 55.1* and tim23-1 conf 44.1*.
`CS(=O)(=O)c1sc(C#N)c2c1C(=O)CC(c1ccccc1)C2` (configuration not stated) gave TIM10 inh 42.4*, NLRP3 yeast inh 51.0*, tim23-1 inh -12.5, V-ATPase pH 4.0, tim10-1 inh 21.4, NALP1 yeast inh -12.2, NALP3 yeast conf 38.8 and TIM10 conf 42.3*.
Cc1cc(C(=O)Nc2ccc(Br)cn2)sc1C was read as TIM10 inh 10.9, NLRP3 yeast inh 58.7*, tim23-1 inh 63.8*, V-ATPase pH -0.7, tim10-1 inh -0.5, NALP3 yeast conf 61.4*, Casp1-ASC yeast 56.8*, NALP3 retest 55.9* and tim23-1 conf 68.5*.
N/C(Cc1ccc(Cl)cc1)=N\OC(=O)c1cccc2ccccc12 was read as TIM10 inh 75.5*, NLRP3 yeast inh 57.2*, tim23-1 inh 35.7, V-ATPase pH -3.3, tim10-1 inh 10.3, NALP1 yeast inh -5.6, NALP3 yeast conf 45.1*, Casp1-ASC yeast 54.7*, NALP3 retest 51.2* and TIM10 conf 76.3*.
For COc1cc(C(=O)ON=C2C3CC4CC(C3)CC2C4)cc(OC)c1OC the results were TIM10 inh 81.8*, NLRP3 yeast inh 59.3*, tim23-1 inh 50.4*, V-ATPase pH -0.1, tim10-1 inh 19.3, NALP1 yeast inh 17.6, NALP3 yeast conf 92.4*, Casp1-ASC yeast 40.1, NALP3 retest 26.1, TIM10 conf 83.5* and tim23-1 conf 59.6*.
CC(C)(C)C1CCc2[nH]c3ccccc3c(=O)c2C1 (configuration not stated) was read as TIM10 inh 44.3*, NLRP3 yeast inh 71.7*, tim23-1 inh 45.7, V-ATPase pH -5.5, tim10-1 inh 29.3, NALP1 yeast inh -3.2, NALP3 yeast conf 94.3*, Casp1-ASC yeast 71.5*, NALP3 retest 77.0* and TIM10 conf 33.2*.
CC1Cc2ccccc2N1C(=O)c1ccc2snnc2c1 (configuration not stated) was read as TIM10 inh 20.0, NLRP3 yeast inh 9.9, tim23-1 inh 21.0, V-ATPase pH 1.4, tim10-1 inh 23.8 and NALP1 yeast inh 2.9.
For Cc1ccc2nc(N3C(=O)CNC3=S)sc2c1 the results were TIM10 inh 29.4, NLRP3 yeast inh 80.6*, tim23-1 inh 63.7*, V-ATPase pH -5.9, tim10-1 inh 22.4, NALP1 yeast inh -7.2, NALP3 yeast conf 61.1*, Casp1-ASC yeast 87.4*, NALP3 retest 82.6* and tim23-1 conf 66.3*.
O=C(O)c1ccc(S(=O)(=O)/N=C2\C=C(Nc3ccccc3F)C(=O)c3ccccc32)cc1 was read as TIM10 inh 74.4*, NLRP3 yeast inh 93.9*, tim23-1 inh 81.1*, V-ATPase pH 3.6, tim10-1 inh 79.1*, NALP1 yeast inh 79.9*, NALP3 yeast conf 82.7*, Casp1-ASC yeast 99.3*, NALP3 retest 97.4*, tim10-1 confirm 84.0*, TIM10 conf 73.5* and tim23-1 conf 89.2*.
`Cc1ccc(C)c(C2C(=O)c3ccccc3C2=O)c1` gave TIM10 inh -10.7, NLRP3 yeast inh 8.6, tim23-1 inh 18.3, V-ATPase pH 1.1, tim10-1 inh 2.6 and NALP1 yeast inh 20.5.
For CCCc1cc(=O)oc2cc(OCC(=O)NCc3ccccn3)ccc12 the results were TIM10 inh 12.4, NLRP3 yeast inh 4.8, tim23-1 inh 11.8, V-ATPase pH 1.8, tim10-1 inh 1.2 and NALP1 yeast inh 9.4.
For COc1ccc(CCNC(=O)C2CCC(C(C)(C)C)CC2)cc1OC (configuration not stated) the results were TIM10 inh -2.5, NLRP3 yeast inh -0.9, tim23-1 inh 33.3, V-ATPase pH 0.8, tim10-1 inh 25.8 and NALP1 yeast inh 2.9.
CC(C)(C)c1ccc(C(=O)N/N=C/c2cccc(Cl)c2)cc1 was read as TIM10 inh 63.0*, NLRP3 yeast inh 54.2*, tim23-1 inh 66.1*, V-ATPase pH -1.4, tim10-1 inh 36.6, NALP1 yeast inh 27.1, NALP3 yeast conf 70.7*, Casp1-ASC yeast 54.5*, NALP3 retest 40.8, TIM10 conf 52.0* and tim23-1 conf 76.8*.
For COc1ccc(-c2cc3nc4n(c(=O)c3s2)CCC4)cc1 the results were TIM10 inh 70.3*, NLRP3 yeast inh 53.1*, tim23-1 inh 58.3*, V-ATPase pH -2.4, tim10-1 inh 57.7*, NALP1 yeast inh -1.8, NALP3 yeast conf 71.6*, Casp1-ASC yeast 34.9, NALP3 retest 36.3, tim10-1 confirm 53.7*, TIM10 conf 75.8* and tim23-1 conf 55.1*.
For Cc1ccc(Cl)cc1N1CCN(C(=O)c2ccc3c(c2)CCN3S(C)(=O)=O)CC1 the results were TIM10 inh 14.2, NLRP3 yeast inh -1.3, tim23-1 inh 25.3, V-ATPase pH -3.1, tim10-1 inh 2.6 and NALP1 yeast inh -3.9.
Cc1ccc(S(=O)(=O)N2CC(C)N(C(=O)N3CCOCC3)C2C)cc1 (configuration not stated) was read as TIM10 inh 5.6, NLRP3 yeast inh 19.4, tim23-1 inh 8.2, V-ATPase pH -0.6, tim10-1 inh 2.0 and NALP1 yeast inh -2.4.
